ELG1 DNA repair: qHTS screen for small molecules that inhibit ELG1-dependent DNA repair in human embryonic kidney (HEK293T) cells expressing luciferase-tagged ELG1 | AID 504467, 2011 | HEK293T ELG1-luciferase reporter, luminescence, 16 h; DNA damage induced by 5-fluorouridine | Potency, µM (series often up to 46.1 µM), usual class: inhibitors | hit rate 2.3% among 330,000; further: nearly all actives have a fitted effect of over 55% in size
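HEK293T cells expressing luciferase-tagged ELG1 (2,000/well) received 5-Fluorouridine plus compound or DMSO for 16 hr at 37 °C. Luciferase was read by ONE-Glo luminescence after 30 min at room temperature.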
TDP1 inh: qHTS Assay for Inhibitors of Tyrosyl-DNA Phosphodiesterase (TDP1) | Tyrosyl-DNA phosphodiesterase 1 (Homo sapiens), Q9NUW8 | recombinant TDP1, AlphaScreen DNA substrate cleavage | Potency, µM (series often up to 130 µM), actives largely listed as inhibitors | hit rate 0.28% among 350,000 | AID 485290, 2010; further: nearly all actives have a fitted effect of over 40% in size
Target sequence (Q9NUW8 whole entry, looked up): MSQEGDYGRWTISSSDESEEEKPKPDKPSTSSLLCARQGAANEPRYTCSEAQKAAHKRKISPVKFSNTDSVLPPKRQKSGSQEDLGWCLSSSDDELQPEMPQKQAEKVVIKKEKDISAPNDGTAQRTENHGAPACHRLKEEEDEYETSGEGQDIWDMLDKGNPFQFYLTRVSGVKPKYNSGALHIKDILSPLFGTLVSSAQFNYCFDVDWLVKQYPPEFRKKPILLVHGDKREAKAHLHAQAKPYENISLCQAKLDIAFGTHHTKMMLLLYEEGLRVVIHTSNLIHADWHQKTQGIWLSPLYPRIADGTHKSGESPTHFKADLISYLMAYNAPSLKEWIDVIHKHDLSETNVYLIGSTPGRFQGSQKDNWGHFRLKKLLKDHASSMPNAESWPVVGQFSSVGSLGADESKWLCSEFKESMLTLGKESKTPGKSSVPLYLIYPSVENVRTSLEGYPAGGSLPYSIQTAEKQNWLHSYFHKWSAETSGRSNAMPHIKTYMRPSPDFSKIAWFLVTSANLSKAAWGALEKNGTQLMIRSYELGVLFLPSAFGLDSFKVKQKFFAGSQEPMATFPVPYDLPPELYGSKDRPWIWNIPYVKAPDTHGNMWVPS
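Recombinant E. coli-expressed Tdp1 (1 nM) preincubated with compound 15 min at RT, then 5'-biotin/3'-phosphotyrosine-FITC DNA substrate (15 nM) added for 5 min. AlphaScreen beads (10 ug/ml) added, 10 min RT; tyrosine-FITC cleavage read as signal loss.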
IL1B secr inh: qHTS for Inhibitors of Inflammasome Signaling: IL-1-beta AlphaLISA Primary Screen; THP-1 LPS/ATP IL-1B secretion, AlphaLISA, 16 h; hits give low values; activity change, % at 57.5 µM; hit rate 4.7% among 360,000; in the data active means activity change below about -50%; inconclusive means mostly about -30% to -49%
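THP-1 cells pretreated 1 hr with compounds (up to 57.5 uM final), then stimulated with LPS (250 ng/mL final) plus ATP (1.25 mM final); secreted IL-1B measured by AlphaLISA after 16 hr, decreased signal indicating inhibition.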
DT40 TDP1 no CPT: qHTS for Inhibitors of human tyrosyl-DNA phosphodiesterase 1 (TDP1): qHTS in cells in absence of CPT. hit rate 15% among 420,000. Potency, µM (series often up to 46.2 µM), actives largely listed as inhibitors. DT40 Tdp1-/- hTDP1 cells, no CPT, ATP luminescence, 48 h; further: nearly all actives have a fitted effect of over 55% in size
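Cells were dispensed at 400 per well, compounds added by pin tool, plates incubated ≥48 hr at 37 °C, then CellTiter-Glo added for 30 min at room temperature before luminescence reading. Line: DT40 Tdp1-/- complemented with hTDP1; camptothecin omitted.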
TDP1 cell CPT: qHTS for Inhibitors of human tyrosyl-DNA phosphodiesterase 1 (TDP1): qHTS in cells in presence of CPT. chicken DT40 Tdp1-/-;hTDP1 cells + 20 nM CPT, ATP luminescence, 48 h. Potency, µM (series often up to 46.2 µM), hits mostly inhibitors. hit rate 12% among 420,000. AID 686979, 2013; further: nearly all actives have a fitted effect of over 55% in size
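Chicken DT40 Tdp1-/- cells stably complemented with human TDP1 were seeded at 400 cells/well in medium containing 20 nM camptothecin, exposed to pin-transferred compounds, and grown at 37 °C for at least 48 hr. Viability was read as ATP luminescence.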
Giardia killer: Small Molecules that selectively kill Giardia lamblia: qHTS. hit rate 0.15% among 340,000. Giardia lamblia trophozoite viability. activity change, % at 7.66 µM, hits read low; in the data active means activity change below about -80%; inconclusive means between about -30% and that limit;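 further: parasites exposed to compound for two days anaerobically before the ATP read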
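ATP-content bioluminescence gauges trophozoite survival. Cells (100/well) receive compound and incubate anaerobically for 48 hrs at 37 deg C; detection reagent follows for 15-30 min at room temperature.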
Hits are given with their value; 0 = inactive; ? = inconclusive; - = not tested or not shown; ! = not confirmed by another sample; [ ] = another dose, or the depositor's remark. A selection: hits, their analogues and other compounds. The true share with any hit is near 19%. Unless noted, the call rests on the fitted dose curve; in most records, active means well fitted curve in the direction sought with a large enough effect; inconclusive means small, poorly fitted or top-dose-only effect, or another doubt; inactive means no such curve, though single readings can be large; an effect the other way counts as inactive or inconclusive.

SMILES	ELG1 DNA repair	TDP1 inh	IL1B secr inh	DT40 TDP1 no CPT	TDP1 cell CPT	Giardia killer
CCC(=NCCO)c1c(O)n(C2CCCCC2)c(=O)[nH]c1=O	?	0	0	0	0	0
Cc1cccc(N2CCc3c2nc2ccccc2c3N)c1	?	0	-91.4!	?	14.6µM	0
O=c1c2ccccc2nc(/C=C/c2ccc(O)cc2)n1-c1ccccc1O	?	0	?	?	?	0
CN1[C@@H]2CC(OC(=O)[C@@H](CO)c3ccccc3)C[C@@H]1[C@H]1O[C@H]12 (stereo not given in full)	-	0	-	-	-	-
Cn1c(=O)oc2cc(S(=O)(=O)N3CCCC(C(=O)N4CCN(c5cccc(Cl)c5)CC4)C3)ccc21 (stereo not given)	-	0	-	8.2µM	9.2µM	-
COc1ccc(CN2CCN(C(=O)COc3cccc(C)c3)CC2)c(OC)c1	0	0	0	?	?	0
N/C(=N\N=C/c1ccc(-c2ccc(O)c(C(=O)O)c2)o1)N[N+](=O)[O-]	0	2.8µM	0	0	?	0
c1ccc(CCc2ccc3n2Cc2cnnn2-c2ccccc2-3)cc1	-	-	-57.6	?	6.51µM	0
Cc1c(C(=O)N2CCC3(CC2)OCCO3)sc2ncnc(N3CCc4ccccc4C3)c12	21µM	0	0	23µM	16µM	0
CCN(CC)/[N+]([O-])=N/O	-	0	-	0	0	-
COC(=O)C1=C(c2ccc(F)cc2OCc2ccccc2)C[C@@H]2CC[C@H]1N2C(=O)NCc1ccccc1	?	0	?	?	?	?
COc1cccc(C(=O)c2c(N)c(-c3nc(-c4ccccc4)cs3)c3ccccn23)c1	-	0	-	21µM	?	-
C[C@H](CO)N1C[C@H](C)[C@H](CN(C)S(=O)(=O)c2ccccc2)Oc2ccc(NC(=O)NC3CCCCC3)cc2CC1=O	0	0	?	?	?	0
Nc1nc(F)nc2c1ncn2[C@@H]1O[C@H](CO)[C@@H](O)[C@@H]1O	0	0	0	0.16µM	0.21µM	?
CCC(=NCc1ccc2c(c1)OCO2)c1c(O)n(C2CCCCC2)c(=O)[nH]c1=O	20.6µM	0	0	?	?	0
C=C(C)CN1CC[C@@]23c4c5ccc(O)c4O[C@H]2c2[nH]c4ccccc4c2C[C@]3(O)[C@@H]1C5	-	0	-	27µM	0	-
CCOP(=O)(CC(C(C)=O)C(O)c1ccccc1)OCC (stereo not given)	?	0[21 µM]	0	0	0	0
CC1Cc2ccccc2N1Cc1cccc(S(=O)(=O)N(C)C)c1 (stereo not given)	0	-	0	?	?	0
Cc1[nH]c2ccccc2c1CCCNC1CCCCC1	0	0	?	18.4µM	?	0
Cc1cc(C)cc(-n2c(/C=C/c3cccc(F)c3)nc3ccccc3c2=O)c1	-	0	-	?	20.6µM	-
C=C(C)CN1CC[C@]23c4c5ccc(O)c4O[C@H]2c2[nH]c4ccccc4c2C[C@@]3(O)C1C5	-	0	-	-	-	-
CC(n1cc(C[C@H](N)C(=O)O)c2ccccc21)n1cc(C[C@H](N)C(=O)O)c2ccccc21	-	0	-	0	0	-
CCc1ccc(OCC(=O)N2CCN(CCc3ccccn3)CC2)cc1	-	0	-	0	0	-
O=C1NC(=O)C(=Cc2ccc(SC3CCCCC3)o2)C(=O)N1	?	?	?	?	16µM	0
N#CN=C1SCCN1Cc1ccc(Cl)nc1	-	0	-	-	-	-
SMILES	ELG1 DNA repair	TDP1 inh	IL1B secr inh	DT40 TDP1 no CPT	TDP1 cell CPT	Giardia killer
COC(=O)C1=C(N)Oc2cc(C)oc(=O)c2C12C(=O)Nc1ccccc12 (stereo not given)	0	0	0	16.4µM	?	0
Cc1cccnc1-n1c(-c2ccccc2)nc2ccccc2c1=O	0	0	0	13µM	13µM	0
CN1C(=O)CN=C(c2ccc(Cl)cc2)c2cc(Cl)ccc21	?	0	0	?	0	0
COC(=O)C1=C(c2ccc(Cl)c(C(F)(F)F)c2)C[C@@H]2CC[C@H]1N2C(=O)NCC1CC1	0	0	0	18µM	15µM	0
C=C1C([C@@H](O)C[C@H](C)C2O[C@@]3(CCCCO3)CC[C@H]2C)OC2CC[C@@]3(CC[C@@H](/C=C/[C@@H](C)C4CC(C)=C[C@]5(O4)O[C@H](C[C@@](C)(O)C(=O)O)CCC5O)O3)OC2[C@@H]1O (stereo not given in full)	-	0	-	0.0104µM	0.013µM	-
COCCNC(=O)c1c(NC(=O)c2ccco2)n(Cc2ccccc2)c2nc3ccccc3nc12	?	0	0	20.6µM	?	0
COC(=O)[C@@]1(Cc2ccccc2)[C@H]2C(=O)N(Cc3ccccc3)C(=O)[C@H]2[C@H]2CN=C(SCc3ccc(C#N)cc3)N21	0	0	0	?	?	0
CN(C(=O)CNC(=O)OCc1ccccc1)c1ccc(Br)cc1C(=O)c1ccccc1Cl	0	0	0	2.3µM	3.3µM	0
CCCCn1cnc2cc(NCc3cccc(OC)c3O)ccc21	?	0	?	0	0	0
c1ccc(CCN2CCOCC2)cc1	-	-	-	0	0	-
CN1C(=S)CN=C(c2ccccc2)c2cc(Cl)ccc21	-	0	-	15µM	?	-
CCCNC(=O)c1cc2c(c(-c3cccc(-c4cc5ccccc5o4)c3)n1)[C@H](CCO)N(C(=O)NC(C)C)C2	-	-	-72	12µM	8.2µM	-
CCC(C)C1NC(=O)C2CCCN2C(=O)C(CC(C)C)OC(=O)CCNC(=O)C(C)N(C)C(=O)C(C(C)C)N(C)C1=O (stereo not given)	-	-	0	4.11µM	3.26µM	0
C=C(C)[C@@H]1CC[C@]2(C(=O)O)CC[C@]3(C)C(CCC4[C@@]5(C)CC[C@H](O)C(C)(C)C5CC[C@]43C)C12 (stereo not given in full)	0	-	0	7.3µM	6.5µM	0
CN1C(=O)[C@]23CC4=CC=C[C@H](O)[C@H]4N2C(=O)[C@@]1(CO)SS3	-	0	-	-	-	-
CCOC(=O)[C@]12Cc3ccccc3[C@H]1N(CCC(=O)OC)C(=O)c1cc(OC)ccc12	-	-	-117.8	?	?	-
O=C1c2ccccc2-n2nncc2C2c3cc(Br)ccc3CCN12 (stereo not given)	-	-	0	0	?	-
O=C1NCN(c2ccccc2)C12CCN(C(c1ccccc1)c1nnnn1-c1ccc3c(c1)OCCO3)CC2 (stereo not given)	-	-	0	?	?	-
COC(=O)c1c(N)[nH]c(C(=O)c2ccccc2)c1-c1ccc(Cl)cc1	-	-	0	?	?	-
ClC1=C(Cl)[C@]2(Cl)[C@@H]3[C@H]4C[C@H]([C@@H]5O[C@H]45)[C@@H]3[C@@]1(Cl)C2(Cl)Cl	-	-	-	?	0	-
NC(=O)c1cccc(-c2cccc(OC(=O)NC3CCCCC3)c2)c1	?	0	0	?	0	0
Oc1ccc2c3c1OC1c4[nH]c5ccccc5c4C[C@@]4(O)C(C2)N(CC2CC2)CC[C@]314 (stereo not given in full)	0	0	-64	?	?	0
C#CCOCCOCCOCCNc1nc(N2CCN(C(=O)CCCCCCCCCCNC(=O)[C@H]([C@@H](C)CC)n3cc(CCCCN=C(N)N)nn3)CC2)nc(N2CCN(C(=O)CCCCCCCCCCNC(=O)[C@H](CO)n3cc(CCCCCN)nn3)CC2)n1	?	0	-73	21µM	15µM	0

Screening data deposited in PubChem by National Center for Advancing Translational Sciences (NCATS).
